# In ChEMBL document CHEMBL3988442, “University of Dundee, Small-Polar-MMV Screening Library” (2021):
# Out of some 48,000 compounds screened, about 13,000 (27%) showed an effect of 50% or more. The list shows a part of the results.
# System: Wolbachia pipientis
# Assay: Anti-Wolbachia Cell-Based Screen
# Type: functional
# Design: scale not given: in the data most compounds retested in dose-response had high values
# Conditions: 5 µM
row,Structure (SMILES),Percent Effect [%]
1,Cc1ncc(CNCC(=O)NCC(F)(F)F)n1-c1ccccc1,-11.81
2,O=C(NCCN1CCC(c2cccs2)CC1)Nc1cccs1,-15.35
3,O=C(Nc1nccs1)C1CCN(Cc2cccc3c2OCCO3)CC1,83.61
4,Cc1nc(N2CCN(C)CC2)ncc1C(=O)N1CCC(O)(CO)CC1,-3.993
5,CNc1cc(C)nc(N2CCC3(CC2)[C@H](O)C[C@@H]3OC)n1,12.2
6,CCOc1ccc(Cl)c(C(=O)N2CCN(C(=O)OC)CC2)n1,106.5
7,Cl.O=C(c1ccoc1)N1CCC(NCc2ccccc2Cl)CC1,-26.85
8,Cc1cc(=O)[nH]c(-n2nc(C)c(CCC(=O)Nc3nc(C)cs3)c2C)n1,139.8
9,O=C1C(NCc2cccc(O)c2)CCN1Cc1ccccc1 (configuration not stated),0.7589
10,COc1ncc(C)cc1NC(=O)COc1ccccc1F,-12.82
11,CN(Cc1cncnc1)[C@H]1CN(C(=O)c2ccco2)[C@@H]2CCCO[C@@H]21,83.44
12,c1ccc(CCN2CCCC(c3ccnc4nccn34)C2)cc1 (configuration not stated),130.1
13,Cn1cc(NC(=O)NCc2ccsc2)ccc1=O,-5.862
14,O=c1[nH]c(CN2CCN(CC(F)(F)F)CC2)nc2ccccc12,-9.937
15,Cc1cc(CN(C)Cc2ncc(-c3cccs3)o2)no1,-12.35
16,FC(F)(F)Oc1cccc(CNC[C@H]2Cn3ccnc3CO2)c1,-15.74
17,COc1cc(-c2cnnc(NCCCOC(C)C)n2)cc(OC)c1OC,29.72
18,Cc1cnn(CC2CCCN2CC(=O)N(C)Cc2ccc(C)o2)c1 (configuration not stated),15.94
19,O=C(C1SCCc2ccccc21)N1CCC(O)CC1 (configuration not stated),-12.36
20,Cc1nc(NCCSc2cnn[nH]2)c2cccnc2n1,2.11
21,COCc1ccc(C(=O)N2CCN(CCS(C)(=O)=O)CC2)cc1,1.51
22,CCn1ncnc1CN1CCc2[nH]cnc2C1c1ccccn1 (configuration not stated),-9.23
23,CNc1ncc(C(=O)N2CCC(c3ccccc3C(=O)O)C2)cn1 (configuration not stated),4.233
24,Cc1nc(CN2CCCN(C(=O)C3(C#N)CCCCC3)CC2)cs1,-0.8463
25,CC(C)C(C(=O)N1CCCN(Cc2cnn(C)c2)CC1)n1cncn1 (configuration not stated),-6.037
26,Cn1cnc2c1CCN(Cc1csc(-c3ccsc3)n1)C2,1.661

row,Structure (SMILES),Percent Effect [%]
1,CNC(=O)C1CN(c2ccnc(C)n2)CCN1Cc1ccccc1 (configuration not stated),49.78
2,Cc1ccsc1CN1C[C@@H]2COC[C@]2(CNC(=O)c2ccco2)C1.O=C(O)C(F)(F)F,-18.71
3,CCOCC(=O)N1CCC2(CC1)CN(Cc1cccnc1)C(=O)CO2,106.9
4,Cc1cc(C(=O)NCCN2CCCCCC2)nn1C(C)(C)C,99.33
5,CC1CCCCN1C(=O)Cn1cc(I)cn1 (configuration not stated),11.08
6,CC(=O)Nc1ccc(S(=O)(=O)NC(=O)CCC2CCCO2)cc1 (configuration not stated),-4.56
7,Cl.O=C(C1CCC1)N1C[C@@H](c2ccsc2)[C@@H]2CN(C3CCCCC3)CC[C@@H]21,144.1
8,CC(C)c1noc(C[S+]([O-])CC(=O)Nc2ccc(F)c(F)c2)n1 (configuration not stated),-5.19
9,COC(=O)c1ccc(Cn2cccc(C(F)(F)F)c2=O)c(OC)c1,9.312
10,Clc1ccccc1-c1nc(CNC2CCc3ncnn3C2)cs1 (configuration not stated),-2.283
11,Cc1oc(-c2cccs2)nc1C(=O)N(C)C1(C#N)CCC1,6.807
12,COc1ccc(CNC(c2cccc(F)c2)c2cnn(C)c2)cc1 (configuration not stated),4.131
13,C[C@@H]1CN(Cc2ccccc2F)CC(C(N)=O)O1 (some centres not stated),1.23
14,Cc1cc(-c2ccc(=O)n(C3CCN(S(=O)(=O)N(C)C)CC3)n2)c(C)o1,95.62
15,CN(C)c1nccc(NCc2cc(-c3cccs3)n[nH]2)n1,108.4
16,O=C(c1cn(Cc2ccc(Cl)cc2)nn1)N1CCCO1,-12.44
17,CC(C)(C)CN1CCN2C(=O)N(C3CCCCC3)C[C@H]2C1,-7.444
18,Cc1c(Cn2cc(Cl)c(N)n2)cnn1C,-4.897
19,CC(C)Oc1ccccc1OCCN1C(=O)CCNC1=O,102.7
20,Cc1nc(C)c(C(=O)N2CCCC2(C)C(=O)NC2CCCC2)o1 (configuration not stated),148.2
21,CCc1ccc2c(c1)C(CCNC(=O)c1sccc1C)C(=O)N2 (configuration not stated),-0.3397
22,O=C(c1cnn2c1OCCC2)N1CCN(C(=O)C2CCCO2)CC1 (configuration not stated),101.5
23,Cn1ccc(-c2cc(C(=O)N3CCC(O)CC3)c3ccccn23)n1,101.1
24,Cc1cnc(C(=O)N2CCCn3c(nc(CN(C)C)cc3=O)C2)cn1.O=C(O)C(F)(F)F,-7.099
25,CC(C)C1CN(C(=O)c2ccc(N3CCCC3)nc2)CCS1 (configuration not stated),-8.119
26,CC(C)Cc1nc(CS(=O)(=O)C(C)C(=O)N2CCOCC2)no1 (configuration not stated),1.312

row,Structure (SMILES),Percent Effect [%]
1,O=C(Cn1cnc2ccccc2c1=O)Nc1cc(C2CC2)n[nH]1,0.387
2,Cc1cc(SC(C)(C)C)ccc1NC(=O)CNC(N)=O,-8.144
3,CN(C)c1cc(N(C)Cc2cc(C(C)(C)C)n[nH]2)ncn1,2.487
4,COc1ccc(Cl)cc1NCC(=O)N(Cc1ccccn1)C1CC1,-7.935
5,Cc1ncnc2c1CCN(C(=O)c1ccnnc1)CC2,-1.373
6,COCCCC(=O)N(CCC(=O)O)Cc1ccc(F)c(F)c1,97.51
7,COc1cc2nc3n(c(=O)c2cc1OC)CCN(C)CC3,-3.498
8,Cc1nc[nH]c1CN1CCN(C(=O)c2cccs2)[C@H]2CS(=O)(=O)C[C@H]21,-2.944
9,O=C(c1c[nH]cn1)N1CCC(n2cc(-c3ccsc3)nn2)CC1,-0.5309
10,CC(C)N1[C@H](Cn2cccn2)C[C@@H]2CN(Cc3ccoc3)CC[C@@H]21.O=C(O)C(F)(F)F.O=C(O)C(F)(F)F.O=C(O)C(F)(F)F,-17.46
11,O=C(Nc1cc(-c2ccccc2)on1)N1CC[C@H](O)C1,-19.05
12,Cc1cccc(CN2CCCC(O)(CNCCN3CCCCC3)C2=O)c1 (configuration not stated),-21.92
13,CCCc1nc(CN2CCCCC2Cn2cncn2)cs1 (configuration not stated),92.11
14,CSc1ccc(NCc2csc(C)n2)cc1F,74.08
15,COc1ccc2nc(CNC(=O)C3CC4(CCNCC4)CN3C)[nH]c2c1 (configuration not stated),101.4
16,COCC(=O)N1CCCN(Cc2cc(O)c3ccccc3n2)CC1,-35.6
17,CC(C)COc1cncc(NC(CO)c2ccco2)n1 (configuration not stated),-5.064
18,CCS(=O)(=O)NCCNC(=O)c1cnc(-c2ccccc2)nc1,1.605
19,Cc1cccc(CN2CCC3(CCCN(C(=O)c4ccoc4)C3)C2=O)n1.O=C(O)C(F)(F)F (configuration not stated),1.474
20,O=C(C1CCCN1S(=O)(=O)C1CCCC1)N1CCSCC1 (configuration not stated),-23.1
21,CCc1nc(C2CCCN2Cc2nc(Cc3ccccc3)no2)no1 (configuration not stated),-2.634
22,CCNC(=O)N(Cc1cccc(OC)c1)C1CCC(O)CC1 (configuration not stated),-8.682
23,N#Cc1cccc(N2CCC3(CCC(=O)N(CCCO)C3)CC2)n1,-9.323
24,CN(C)C(C(=O)NCC(F)(F)F)c1cccc(F)c1 (configuration not stated),-4.686
25,OC1CCN(C2CCN(c3ccc(Cn4ccnc4)cn3)CC2)CC1,89.01
26,O=C(NCC1(Sc2ccccc2)CC1)c1cc[nH]n1,109.2

row,Structure (SMILES),Percent Effect [%]
1,CSCC[C@@H](CO)Nc1ccc(-c2nc(-c3ccccc3C)no2)cn1,8.283
2,CCOc1cc(F)ccc1NC(=O)NCC(c1cnn(C)c1)N(C)C (configuration not stated),4.743
3,CC(C)(C)C(O)CN1CCN(Cc2nccn2CC(F)(F)F)CC1 (configuration not stated),-1.053
4,c1cnn(CCN2CCOC(Cn3cncn3)C2)c1 (configuration not stated),-9.191
5,COC(=O)c1cccc(C(=O)N2CCN(c3ccc(Cl)cc3)CC2)n1,100.8
6,OC(CN(Cc1ccccc1)Cc1ccon1)c1ccco1 (configuration not stated),27.39
7,Cc1ccccc1C(=O)N1CCC2(CCCN2CCN(C)C)CC1.O=C(O)C(F)(F)F.O=C(O)C(F)(F)F,100.3
8,Cc1nn(C)c(C)c1C1CCCN1CC(=O)NC(C1CC1)C1CC1 (configuration not stated),8.112
9,O=C1[C@H]2CN(c3ncc(F)cn3)C[C@H]2CN1CC1CC1,15.28
10,CS(=O)(=O)NC1CCN(C(=O)NCCNc2ccccn2)CC1,2.154
11,O=C(c1cc[nH]n1)N1CCOCC2(C1)CN(c1ccccc1)C(=O)CO2 (configuration not stated),99
12,Cc1cc(C)nc(Nc2cccc(C3CCCN(C(C)C)C3)n2)n1 (configuration not stated),76.23
13,Cc1nc(C)c(C(=O)Nc2cccc(CN3CCC(CO)CC3)c2)o1,118.5
14,Cc1cnn(CCC(=O)Nc2cccnc2N2CCC(CO)CC2)c1,-13.92
15,CCOCc1nc2c(c(N(C)Cc3ccsc3)n1)CCNCC2,-15.95
16,CCS(=O)(=O)CC(=O)NC1(c2ccc(Cl)c(Cl)c2)CC1,-4.937
17,Cc1nc(CN2C[C@@H]3CN(C(=O)c4ccoc4C)C[C@@H]3C2=O)cs1,-24.28
18,CC(NCc1cccc(S(=O)(=O)N(C)C)c1)c1ccccn1 (configuration not stated),-1.385
19,O=C(CCNC(=O)C1=Cc2ccccc2OC1)Nc1cccnc1,-5.743
20,Cc1cccc(C(=O)NCCNS(=O)(=O)c2cccs2)c1C,-10.16
21,O=C(Nc1ccc(CCN2CCC(O)CC2)cc1)C1CCOCC1,8.941
22,CC(C)c1nnc2n1CCN(C(=O)c1ccc(-n3cnnc3)cc1)C2,-1.108
23,COCCN(Cc1sccc1C)C(=O)C1CCN(C(C)C)CC1,1.745
24,COC1CCN(CCNc2ncc(Br)cc2C)CC1,16.05
